Laboratory results as given in PubChem BioAssay AID1159580 (chemical genetic matrix, 2015).
Among all 5,500 compounds or so, about 2,000 (36%) were called active. Roughly 18% stayed inconclusive and do not appear here. No stated cut-off is given here; in the data, active means normalized growth mostly below about 0.91 (no sharp cut-off); inconclusive means no clear call, values can overlap the other calls; inactive means mostly above about 0.92. Some of the results follow.

Test: chemical genetic growth profiling, strain panel (AID 1159580);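 further: tested at 20 µM; growth read once vehicle control cultures reached saturation at 30 °C; 1 = growth at the plate median or of vehicle wells; lower values mean less growth of the strain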
Details: growth OD

Measured: normalized growth

CC(=C(CCOP(=O)(O)O)SC(=O)c1ccccc1)N(C=O)Cc1cnc(C)nc1N
inactive: S. cerevisiae deletion strains, locus YAL013W, strain DEP1, hits give low values 1.01 | S. cerevisiae deletion strains, locus YBR021W, strain FUR4, hits give low values 1.01 | S. cerevisiae deletion strains, locus YBR229C, strain ROT2, hits give low values 1.01 | S. cerevisiae deletion strains, locus YCL029C, strain bik1, hits give low values 1 | S. cerevisiae deletion strains, locus YDL035C, strain GPR1, hits give low values 1.02 | S. cerevisiae deletion strains, locus YDL074C, strain BRE1, hits give low values 1.01 | S. cerevisiae deletion strains, locus YDL101C, strain DUN1, hits give low values 1.01 | S. cerevisiae deletion strains, locus YDL134C, strain PPH21, hits give low values 1.02 | S. cerevisiae deletion strains, locus YDL185W, strain tfp1, hits give low values 1.01 | S. cerevisiae deletion strains, locus YDL192W, strain arf1, hits give low values 1.01 | S. cerevisiae deletion strains, locus YDR101C, strain arx1, hits give low values 1 | S. cerevisiae deletion strains, locus YDR150W, strain NUM1, hits give low values 1.01 | S. cerevisiae deletion strains, locus YDR162C, strain NBP2, hits give low values 1.01 | S. cerevisiae deletion strains, locus YDR318W, strain mcm21, hits give low values 1.02 | S. cerevisiae deletion strains, locus YDR388W, hits give low values 1.01 | S. cerevisiae deletion strains, locus YDR502C, strain sam2, hits give low values 1.01 | S. cerevisiae deletion strains, locus YEL061C, strain CIN8, hits give low values 1.01 | S. cerevisiae deletion strains, locus YER110C, hits give low values 1.02 | S. cerevisiae deletion strains, locus YER155C, strain BEM2, hits give low values 1.01 | S. cerevisiae deletion strains, locus YER167W, strain BCK2, hits give low values 1.01 | S. cerevisiae deletion strains, locus YGL078C, strain dbp3, hits give low values 1.02 | S. cerevisiae deletion strains, locus YGL086W, strain mad1, hits give low values 1.01 | S. cerevisiae deletion strains, locus YGL248W, strain PDE1, hits give low values 1 | S. cerevisiae deletion strains, locus YGR135W, strain pre9, hits give low values 1.02 | S. cerevisiae deletion strains, locus YGR229C, strain SMI1, hits give low values 1.02 | S. cerevisiae deletion strains, locus YGR252W, strain gcn5, hits give low values 1 | S. cerevisiae deletion strains, locus YHR030C, strain SLT2, hits give low values 1.01 | S. cerevisiae deletion strains, locus YHR079C, strain IRE1 (second series), hits give low values 1.01 | S. cerevisiae deletion strains, locus YHR094C, strain hxt1, hits give low values 1.01 | S. cerevisiae deletion strains, locus YHR129C, strain ARP1, hits give low values 1 | S. cerevisiae deletion strains, locus YHR200W, strain rpn10, hits give low values 1.01 | S. cerevisiae deletion strains, locus YIL066C, strain RNR3, hits give low values 1.02 | S. cerevisiae deletion strains, locus YIL073C, strain SPO22, hits give low values 1.05 | S. cerevisiae deletion strains, locus YIL125W, strain kgd1, hits give low values 1.01 | S. cerevisiae deletion strains, locus YIR030C, strain dcg1, hits give low values 1.02 | S. cerevisiae deletion strains, locus YJL095W, strain BCK1, hits give low values 1.01 | S. cerevisiae deletion strains, locus YJL134W, strain LCB3, hits give low values 1.01 | S. cerevisiae deletion strains, locus YJL168C, strain set2, hits give low values 1.01 | S. cerevisiae deletion strains, locus YJL187C, strain SWE1 (second series), hits give low values 1.01 | S. cerevisiae deletion strains, locus YJR043C, strain POL32, hits give low values 1.01 | S. cerevisiae deletion strains, locus YJR075W, strain HOC1, hits give low values 1.01 | S. cerevisiae deletion strains, locus YKL009W, strain mrt4, hits give low values 1.01 | S. cerevisiae deletion strains, locus YKL068W, hits give low values 1.02 | S. cerevisiae deletion strains, locus YKL085W, strain MDH1 (second series), hits give low values 1.01 | S. cerevisiae deletion strains, locus YKL085W, strain MDH1, hits give low values 1.01 | S. cerevisiae deletion strains, locus YKL190W, strain CNB1, hits give low values 1.01 | S. cerevisiae deletion strains, locus YKR001C, strain vps1, hits give low values 1.01 | S. cerevisiae deletion strains, locus YLR039C, strain RIC1, hits give low values 1.02 | S. cerevisiae deletion strains, locus YLR058C, strain SHM2, hits give low values 1.02 | S. cerevisiae deletion strains, locus YLR102C, strain apc9, hits give low values 1.01 | S. cerevisiae deletion strains, locus YLR262C, strain YPT6, hits give low values 0.991 | S. cerevisiae deletion strains, locus YLR268W, strain sec22, hits give low values 1 | S. cerevisiae deletion strains, locus YLR330W, strain CHS5, hits give low values 1.01 | S. cerevisiae deletion strains, locus YLR342W, strain FKS1 (second series), hits give low values 1 | S. cerevisiae deletion strains, locus YLR371W, strain rom2, hits give low values 1.02 | S. cerevisiae deletion strains, locus YLR418C, strain cdc73, hits give low values 1.02 | S. cerevisiae deletion strains, locus YML016C, strain PPZ1, hits give low values 1.01 | S. cerevisiae deletion strains, locus YML032C, strain rad52, hits give low values 1.01 | S. cerevisiae deletion strains, locus YML124C, strain tub3, hits give low values 1.01 | S. cerevisiae deletion strains, locus YMR078C, strain ctf18, hits give low values 1.01 | S. cerevisiae deletion strains, locus YMR223W, strain ubp8, hits give low values 1.02 | S. cerevisiae deletion strains, locus YMR263W, strain SAP30, hits give low values 1.01 | S. cerevisiae deletion strains, locus YMR307W, strain GAS1, hits give low values 1.03 | S. cerevisiae deletion strains, locus YNL067W, strain RPL9B, hits give low values 1.01 | S. cerevisiae deletion strains, locus YNL128W, strain TEP1, hits give low values 1.02 | S. cerevisiae deletion strains, locus YNL233W, strain BNI4, hits give low values 1.03 | S. cerevisiae deletion strains, locus YNL250W, strain rad50, hits give low values 1.01 | S. cerevisiae deletion strains, locus YNL271C, strain bni1, hits give low values 1.02 | S. cerevisiae deletion strains, locus YNL298W, strain CLA4, hits give low values 1.01 | S. cerevisiae deletion strains, locus YNL307C, strain MCK1, hits give low values 1.02 | S. cerevisiae deletion strains, locus YNL322C, strain KRE1, hits give low values 1.01 | S. cerevisiae deletion strains, locus YNR052C, strain pop2, hits give low values 1.02 | S. cerevisiae deletion strains, locus YOL006C, strain TOP1, hits give low values 1.01 | S. cerevisiae deletion strains, locus YOL012C, strain htz1 1.14 | S. cerevisiae deletion strains, locus YOL147C, strain pex11, hits give low values 1.02 | S. cerevisiae deletion strains, locus YOR061W, strain CKA2, hits give low values 1.01 | S. cerevisiae deletion strains, locus YOR069W, strain VPS5, hits give low values 1.01 | S. cerevisiae deletion strains, locus YOR136W, strain idh2, hits give low values 1.02 | S. cerevisiae deletion strains, locus YOR144C, strain elg1, hits give low values 1.01 | S. cerevisiae deletion strains, locus YOR184W, strain ser1, hits give low values 1.02 | S. cerevisiae deletion strains, locus YOR316C, strain cot1, hits give low values 1.01 | S. cerevisiae deletion strains, locus YPL055C, strain LGE1, hits give low values 1.01 | S. cerevisiae deletion strains, locus YPR119W, strain clb2, hits give low values 1 | S. cerevisiae deletion strains, locus YPR141C, strain kar3, hits give low values 1.02 | S. cerevisiae deletion strains, locus YPR163C, strain tif3, hits give low values 1.01 | S. cerevisiae deletion strains, locus YPR167C, strain met16, hits give low values 1.01 | S. cerevisiae deletion strains, strain wtn01, hits give low values 1.01 | S. cerevisiae strains, strain wild type, hits give low values 1.01
